Here are results for 13 compounds from the supplement of paper PMC10646978.

Common to all, as to settings: modulator concentration 10 µM
For experiment [1], the system named is RAW-Dual (murine macrophage reporter line). The experiment in a line: NF-kB reporter (SEAP) activity fold change vs agonist alone; higher = enhanced NF-kB activity. An outline of the steps: (§1)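 RAW-Dual murine macrophage reporter cells were plated at 50 000 per well in 384-well plates, pin-transferred compound to 10 μM final, and pre-incubated for 1 hour at 37 °C before a PRR agonist was added and the cells incubated overnight. NF-κB activity was read from supernatant SEAP with QUANTI-Blue at 620 nm absorbance, and IRF activity from Lucia luciferase with QUANTI-Luc by luminescence. Each signal was expressed as fold change by dividing by the mean agonist-only control on the same plate. Two replicate plates were averaged, with errors obtained by propagation.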

Experiment [2] shares this test system. Briefly: IRF reporter (Lucia luciferase) activity fold change vs agonist alone; higher = enhanced IRF activity. An outline of the steps: as §1
Experiment [3] has the same test system. The experiment in a line: viability score (confluency relative to resting cells, overnight) (fraction); higher = more viable, active = viable (0.7 or more). In outline: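 RAW-Dual macrophages in 384-well plates were exposed overnight to compound at 10 μM final. Confluency was imaged with IncuCyte, and two confluency masks were generated with IncuCyte software over all imaged wells. The viability score is confluency expressed relative to resting cells. Compounds were called viable if both masks exceeded 70% of resting cells.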

Setting [4] is: agonist: CpG ODN 1826 0.5 ug/mL.

Structures are written as SMILES. ± gives the standard deviation.

With `O=C(Nc1ccc([N+](=O)[O-])cc1Br)C1CC12CCC2` (stereo unspecified), the NF-kB reporter was 0.957 ± 0.074 in experiment [1] (setting [4]), 0.83 ± 0.068 in experiment [1] (agonist: LPS 0.1 ug/mL) and 1.05 ± 0.13 in experiment [1] (agonist: MPLA […]). The values for the IRF reporter in experiment [2] (agonist: 3'3'-cGAMP 10 ug/mL), in experiment [2] (agonist: LPS 0.1 ug/mL) and in experiment [2] (agonist: MPLA […]) were 1.03 ± 0.049, 1.39 ± 0.27 and 1.55 ± 0.38, respectively. Further, in experiment [3], the viability score is 1.02 (active).
Turning to `COC12C(COC(N)=O)C3=C(C(=O)C(C)=C(N)C3=O)N1CC1NC12` (stereo unspecified), the figures for the NF-kB reporter in experiment [1] (setting [4]), in experiment [1] (agonist: LPS 0.1 ug/mL) and in experiment [1] (agonist: MPLA […]) were 1.35 ± 0.12, 0.967 ± 0.083 and 1.18 ± 0.13, respectively. Besides, the values for the IRF reporter in experiment [2] (agonist: 3'3'-cGAMP 10 ug/mL), in experiment [2] (agonist: LPS 0.1 ug/mL) and in experiment [2] (agonist: MPLA […]) were 1.09 ± 0.075, 1.32 ± 0.18 and 1.41 ± 0.28, respectively. For the same compound, the viability score in experiment [3] is 0.969 (active).
For the compound `COc1ccc(OC)c(C2CC(c3ccc(Cl)cc3)=NN2S(C)(=O)=O)c1` (stereo unspecified), the NF-kB reporter came out at 0.853 ± 0.073 in experiment [1] (setting [4]), 0.897 ± 0.09 in experiment [1] (agonist: LPS 0.1 ug/mL) and 1.04 ± 0.12 in experiment [1] (agonist: MPLA […]). Moreover, the IRF reporter was 0.829 ± 0.068 in experiment [2] (agonist: 3'3'-cGAMP 10 ug/mL), 1.15 ± 0.22 in experiment [2] (agonist: LPS 0.1 ug/mL) and 1.19 ± 0.43 in experiment [2] (agonist: MPLA […]). The viability score in experiment [3] was 0.986 (active).
As for `COC(CNS(=O)(=O)c1ccccc1Cl)c1cccc(F)c1` (stereo unspecified), the NF-kB reporter in experiment [1] (setting [4]) amounted to 1.21 ± 0.074; in experiment [1] (agonist: LPS 0.1 ug/mL), 1.04 ± 0.078; in experiment [1] (agonist: MPLA […]), 1.08 ± 0.038. The figures for the IRF reporter in experiment [2] (agonist: 3'3'-cGAMP 10 ug/mL), in experiment [2] (agonist: LPS 0.1 ug/mL) and in experiment [2] (agonist: MPLA […]) were 0.849 ± 0.045, 1.03 ± 0.055 and 0.736 ± 0.12, respectively. Also, the viability score in experiment [3] was 0.995 (active).
`NC(=O)c1cn(Cc2c(F)cccc2F)nn1`: the NF-kB reporter is 1.01 ± 0.075 in experiment [1] (setting [4]), 0.951 ± 0.12 in experiment [1] (agonist: LPS 0.1 ug/mL) and 1 ± 0.049 in experiment [1] (agonist: MPLA […]). Moreover, the IRF reporter worked out at 1.17 ± 0.3 in experiment [2] (agonist: 3'3'-cGAMP 10 ug/mL), 0.923 ± 0.08 in experiment [2] (agonist: LPS 0.1 ug/mL) and 0.906 ± 0.12 in experiment [2] (agonist: MPLA […]). The viability score in experiment [3] is 0.999 (active).
`O=C(NCC1CCN(C(=O)c2ccncc2)CC1)c1ccc(Oc2ccccc2)cc1`: the NF-kB reporter in experiment [1] (setting [4]) came out at 0.988 ± 0.058; in experiment [1] (agonist: LPS 0.1 ug/mL), 0.954 ± 0.096; in experiment [1] (agonist: MPLA […]), 0.893 ± 0.026. The IRF reporter in experiment [2] (agonist: 3'3'-cGAMP 10 ug/mL) was 0.873 ± 0.066; in experiment [2] (agonist: LPS 0.1 ug/mL), 0.882 ± 0.057; in experiment [2] (agonist: MPLA […]), 0.932 ± 0.12. In addition, in experiment [3], the viability score is 0.997 (active).
`CC#C[C@]1(O)CC[C@H]2[C@@H]3CCC4=CC(=O)CCC4=C3[C@@H](c3ccc(N(C)C)cc3)C[C@@]21C`: the NF-kB reporter in experiment [1] (setting [4]) came out at 0.955 ± 0.093; in experiment [1] (agonist: LPS 0.1 ug/mL), 0.722 ± 0.15; in experiment [1] (agonist: MPLA […]), 1.39 ± 0.15. For the same compound, the IRF reporter in experiment [2] (agonist: 3'3'-cGAMP 10 ug/mL) turned out to be 0.863 ± 0.048; in experiment [2] (agonist: LPS 0.1 ug/mL) it was 0.868 ± 0.033; in experiment [2] (agonist: MPLA […]), 1.05 ± 0.31. The viability score in experiment [3] was 1 (active).
For the compound `O=c1oc2ccccc2c(O)c1Cc1c(O)c2ccccc2oc1=O`, the NF-kB reporter came to 1.06 ± 0.089 in experiment [1] (setting [4]), 0.972 ± 0.061 in experiment [1] (agonist: LPS 0.1 ug/mL) and 1.03 ± 0.051 in experiment [1] (agonist: MPLA […]). Further, the IRF reporter turned out to be 1.06 ± 0.12 in experiment [2] (agonist: 3'3'-cGAMP 10 ug/mL), 0.916 ± 0.048 in experiment [2] (agonist: LPS 0.1 ug/mL) and 0.844 ± 0.07 in experiment [2] (agonist: MPLA […]). For the same compound, in experiment [3], the viability score was 0.997 (active).
As for `Cc1cncc(CN2CCC(=C3c4ccc(Cl)cc4CCc4cccnc43)CC2)c1.O=C(O)/C=C/C(=O)O`, the NF-kB reporter in experiment [1] (setting [4]) was 1.46 ± 0.14; in experiment [1] (agonist: LPS 0.1 ug/mL), 1.19 ± 0.096; in experiment [1] (agonist: MPLA […]), 1.73 ± 0.23. Further, the values for the IRF reporter in experiment [2] (agonist: 3'3'-cGAMP 10 ug/mL), in experiment [2] (agonist: LPS 0.1 ug/mL) and in experiment [2] (agonist: MPLA […]) were 0.931 ± 0.097, 0.799 ± 0.092 and 1.29 ± 0.16, respectively. In addition, in experiment [3], the viability score was 1 (active).
For `Br.CN(C)CCCC1(c2ccc(F)cc2)OCc2cc(C#N)ccc21` (stereo unspecified), the figures for the NF-kB reporter in experiment [1] (setting [4]), in experiment [1] (agonist: LPS 0.1 ug/mL) and in experiment [1] (agonist: MPLA […]) were 0.81 ± 0.12, 1.02 ± 0.29 and 0.95 ± 0.07, respectively. Further, the results for the IRF reporter in experiment [2] (agonist: 3'3'-cGAMP 10 ug/mL), in experiment [2] (agonist: LPS 0.1 ug/mL) and in experiment [2] (agonist: MPLA […]) were 0.801 ± 0.043, 1.37 ± 0.4 and 1.39 ± 0.24, respectively. The viability score in experiment [3] is 0.979 (active).
Consider `CCN(CC)Cc1cc(Nc2ccnc3cc(Cl)ccc23)ccc1O.Cl.Cl.O.O`, for which the NF-kB reporter in experiment [1] (setting [4]) came out at 0.606 ± 0.026; in experiment [1] (agonist: LPS 0.1 ug/mL), 0.671 ± 0.054; in experiment [1] (agonist: MPLA […]), 0.944 ± 0.068. For the same compound, the IRF reporter was 1.39 ± 0.23 in experiment [2] (agonist: 3'3'-cGAMP 10 ug/mL), 1.22 ± 0.24 in experiment [2] (agonist: LPS 0.1 ug/mL) and 1.16 ± 0.46 in experiment [2] (agonist: MPLA […]). In experiment [3], the viability score was 0.931 (active).
`CS(=O)(=O)O.Cc1ccc(N(CC2=NCCN2)c2cccc(O)c2)cc1`: the NF-kB reporter was 0.981 ± 0.19 in experiment [1] (setting [4]), 1.03 ± 0.34 in experiment [1] (agonist: LPS 0.1 ug/mL) and 0.957 ± 0.09 in experiment [1] (agonist: MPLA […]). Moreover, the IRF reporter in experiment [2] (agonist: 3'3'-cGAMP 10 ug/mL) is 0.628 ± 0.019; in experiment [2] (agonist: LPS 0.1 ug/mL) it was 1.09 ± 0.28; in experiment [2] (agonist: MPLA […]), 1.04 ± 0.08. Also, the viability score in experiment [3] is 1 (active).
As to `Cc1cc(C(O)CNC(=O)c2ccc(C(F)(F)F)nc2)c(C)o1` (stereo unspecified), the NF-kB reporter in experiment [1] (setting [4]) was 1.25 ± 0.083; in experiment [1] (agonist: LPS 0.1 ug/mL), 1.05 ± 0.085; in experiment [1] (agonist: MPLA […]), 1.01 ± 0.029. Besides, the results for the IRF reporter in experiment [2] (agonist: 3'3'-cGAMP 10 ug/mL), in experiment [2] (agonist: LPS 0.1 ug/mL) and in experiment [2] (agonist: MPLA […]) were 0.965 ± 0.049, 1.04 ± 0.053 and 1.16 ± 0.11, respectively. In experiment [3], the viability score was 1 (active).
